Source: PubChem BioAssay AID1159580 (chemical genetic matrix, 2015)
Where “and” joins values, the source holds several entries; their conditions need not be identical. Identical values can stand only once. The whole screen tested about 5,500 compounds, of which about 2,000 (36%) were called active. Another 18% or so got no clear call; they are omitted. Rule as the data show it: active = normalized growth mostly below about 0.91 (no sharp cut-off); inconclusive = no clear call, values can overlap the other calls; inactive = mostly above about 0.92. The list shows a part of the results.

Test: chemical genetic growth profiling, strain panel (AID 1159580);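 also: tested at 20 µM; growth read once vehicle control cultures reached saturation at 30 °C; 1 = growth at the plate median or of vehicle wells; lower values mean less growth of the strain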
Settings: S. cerevisiae deletion strains, growth OD

Measured: normalized growth

COC1=C(OC)C(=O)C(C/C=C(\C)CC/C=C(\C)CC/C=C(\C)CC/C=C(/C)CC/C=C(\C)CC/C=C(\C)CC/C=C(\C)CC/C=C(\C)CC/C=C(\C)CCC=C(C)C)=C(C)C1=O
inactive: locus YAL013W, strain DEP1, stronger effect = lower value 0.999 | locus YAL021C, strain ccr4, stronger effect = lower value 0.983 | locus YAL026C, strain drs2, stronger effect = lower value 0.97 | locus YAL030W, strain snc1, stronger effect = lower value 0.989 | locus YBL061C, strain skt5, stronger effect = lower value 0.996 | locus YBR009C, strain hhf1, stronger effect = lower value 1.01 | locus YBR021W, strain FUR4, stronger effect = lower value 1.07 | locus YBR023C, strain chs3, stronger effect = lower value 0.978 | locus YBR171W, strain sec66, stronger effect = lower value 0.973 | locus YBR229C, strain ROT2, stronger effect = lower value 0.959 | locus YBR231C, strain swc5, stronger effect = lower value 0.974 | locus YBR279W, strain paf1, stronger effect = lower value 0.989 | locus YCL011C, strain gbp2, stronger effect = lower value 0.96 | locus YCL016C, strain dcc1, stronger effect = lower value 0.994 | locus YCL029C, strain bik1, stronger effect = lower value 0.969 | locus YCL069W, strain vba3, stronger effect = lower value 0.972 | locus YCR088W, strain abp1, stronger effect = lower value 0.972 | locus YDL005C, strain med2, stronger effect = lower value 0.977 | locus YDL035C, strain GPR1, stronger effect = lower value 1.03 | locus YDL040C, strain nat1, stronger effect = lower value 0.983 | locus YDL074C, strain BRE1, stronger effect = lower value 1.11 | locus YDL101C, strain DUN1, stronger effect = lower value 0.982 | locus YDL134C, strain PPH21, stronger effect = lower value 1.01 | locus YDL185W, strain tfp1, stronger effect = lower value 0.991 | locus YDL192W, strain arf1, stronger effect = lower value 1.02 | locus YDR001C, strain nth1, stronger effect = lower value 0.989 | locus YDR069C, strain doa4, stronger effect = lower value 0.96 | locus YDR101C, strain arx1, stronger effect = lower value 1.02 | locus YDR137W, strain rgp1, stronger effect = lower value 0.983 | locus YDR159W, strain sac3, stronger effect = lower value 0.963 | locus YDR162C, strain NBP2, stronger effect = lower value 0.972 | locus YDR195W, strain ref2 0.963 | locus YDR297W, strain sur2, stronger effect = lower value 0.975 | locus YDR318W, strain mcm21, stronger effect = lower value 0.984 | locus YDR334W, strain swr1, stronger effect = lower value 0.969 | locus YDR335W, strain msn5, stronger effect = lower value 0.974 | locus YDR388W, stronger effect = lower value 1 | locus YDR392W, strain spt3, stronger effect = lower value 0.967 | locus YDR502C, strain sam2, stronger effect = lower value 0.989 | locus YEL003W, strain gim4, stronger effect = lower value 0.983 | locus YEL037C, strain rad23, stronger effect = lower value 0.981 | locus YEL061C, strain CIN8 (second series), stronger effect = lower value 0.941 | locus YEL061C, strain CIN8, stronger effect = lower value 1.01 | locus YER015W, strain faa2, stronger effect = lower value 0.979 | locus YER016W, strain bim1, stronger effect = lower value 0.978 | locus YER110C, stronger effect = lower value 0.983 | locus YER111C, strain swi4, stronger effect = lower value 0.958 | locus YER155C, strain BEM2 (second series), stronger effect = lower value 0.982 | locus YER155C, strain BEM2, stronger effect = lower value 1 | locus YER167W, strain BCK2, stronger effect = lower value 1 | locus YFR010W, strain ubp6, stronger effect = lower value 0.964 | locus YGL078C, strain dbp3, stronger effect = lower value 1.01 | locus YGL086W, strain mad1, stronger effect = lower value 1.04 | locus YGL167C, strain pmr1, stronger effect = lower value 0.981 | locus YGL173C, strain kem1, stronger effect = lower value 0.982 | locus YGL227W, strain vid30, stronger effect = lower value 0.96 | locus YGL240W, strain doc1, stronger effect = lower value 0.974 | locus YGL248W, strain PDE1, stronger effect = lower value 0.999 | locus YGL253W, strain hxk2, stronger effect = lower value 0.988 | locus YGR078C, strain PAC10, stronger effect = lower value 0.996 | locus YGR135W, strain pre9, stronger effect = lower value 1 | locus YGR252W, strain gcn5, stronger effect = lower value 1.02 | locus YHR013C, strain ard1, stronger effect = lower value 0.957 | locus YHR027C, strain rpn1, stronger effect = lower value 0.968 | locus YHR030C, strain SLT2, stronger effect = lower value 1.02 and 1.01 | locus YHR079C, strain IRE1 (second series), stronger effect = lower value 0.986 | locus YHR079C, strain IRE1, stronger effect = lower value 1.02 | locus YHR094C, strain hxt1, stronger effect = lower value 0.999 | locus YHR129C, strain ARP1, stronger effect = lower value 1.01 | locus YHR142W, strain chs7, stronger effect = lower value 0.972 | locus YHR200W, strain rpn10, stronger effect = lower value 0.976 | locus YIL066C, strain RNR3, stronger effect = lower value 1.01 | locus YIL073C, strain SPO22, stronger effect = lower value 1.03 | locus YIL125W, strain kgd1, stronger effect = lower value 0.998 | locus YIR030C, strain dcg1, stronger effect = lower value 0.995 | locus YJL092W, strain hpr5, stronger effect = lower value 0.958 | locus YJL095W, strain BCK1 (second series), stronger effect = lower value 0.973 | locus YJL095W, strain BCK1, stronger effect = lower value 1.01 and 0.989 | locus YJL115W, strain asf1, stronger effect = lower value 0.969 | locus YJL129C, strain trk1, stronger effect = lower value 0.979 | locus YJL134W, strain LCB3, stronger effect = lower value 0.991 | locus YJL154C, strain vps35, stronger effect = lower value 0.976 | locus YJL164C, strain tpk1, stronger effect = lower value 0.999 | locus YJL166W, strain qcr8, stronger effect = lower value 0.978 | locus YJL168C, strain set2, stronger effect = lower value 0.994 | locus YJL187C, strain SWE1 (second series), stronger effect = lower value 0.985 | locus YJL187C, strain SWE1, stronger effect = lower value 0.984
